D1 agonist = Allosteric Agonists of the Human D1 Dopamine Receptor: qHTS | HEK293 T-REx D1 cells, calcium flux, agonist mode | activation, % at 2 µM | 1% of 360,000 active; in the data active = activation above about 30%; also: 0% is about no effect
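Agonism was scored from calcium flux recorded over 180 s (1 read/s) after pintool compound addition, following a 10-cycle baseline. Cells were inducible force-coupled HEK293 TREx D1, plated overnight at 30 C and loaded with no-wash calcium dye.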
D1 PAM = Potentiators of Human D1 Dopamine Receptor: qHTS; HEK293 TREx D1 cells, calcium flux, dopamine EC20 potentiation; potentiation, % at 10 µM; 0.036% of 360,000 active; AID 504651, 2011; in the data active = potentiation above about 30%; also: 0% is about no effect
DRD3 agonist = qHTS of D3 Dopamine Receptor Agonist: qHTS; 0.58% of 410,000 active; D(3) dopamine receptor (Homo sapiens), P35462; D3R DiscoveRx beta-arrestin cells, luminescence, 90 min; AID 652048, 2013; max activation, %; in the data active = max activation above about 30%; also: 0% is about no effect
Target sequence (P35462 whole entry, looked up): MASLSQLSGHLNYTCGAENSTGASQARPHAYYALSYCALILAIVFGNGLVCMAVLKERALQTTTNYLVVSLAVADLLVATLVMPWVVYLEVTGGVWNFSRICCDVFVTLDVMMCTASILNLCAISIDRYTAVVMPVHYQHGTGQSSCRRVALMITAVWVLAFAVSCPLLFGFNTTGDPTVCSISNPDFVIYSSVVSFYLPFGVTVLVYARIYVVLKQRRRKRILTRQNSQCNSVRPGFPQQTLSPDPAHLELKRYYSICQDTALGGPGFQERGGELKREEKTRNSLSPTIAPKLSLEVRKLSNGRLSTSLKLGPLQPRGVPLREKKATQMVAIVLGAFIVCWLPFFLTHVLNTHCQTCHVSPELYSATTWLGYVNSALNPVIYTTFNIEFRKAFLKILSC
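Agonist mode: compounds and dopamine controls were applied to plated cells for 90 min at 37 degrees C after an overnight attachment at 1500 cells/well. Luminescent read-out followed 30 - 60 minutes at room temperature with DiscoveRx detection reagent.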
D3 antag = qHTS of D3 Dopamine Receptor Antagonist: qHTS. AID 652054, 2013. 2.5% of 360,000 active. max response, negative = inhibition, %. D3R cells, DiscoveRx beta-arrestin luminescence, antagonist mode; hits give low values; in the data active = max response below about -50%; also: % is scaled to controls: 0 for no effect and ±100 for the full control effect
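Cells expressing the human receptor were seeded at 1500 cells/well, incubated overnight at 37 degrees C in 5% CO2, then exposed to library compounds with dopamine controls for 90 minutes at 37 degrees C before luminescent detection.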
D1 antag = Antagonist of Human D 1 Dopamine Receptor: qHTS; AID 504652, 2011; HEK293 TREx D1 cells, calcium flux, dopamine EC80; hits give low values; activity change, negative = inhibition, % at 10 µM; 3.2% of 360,000 active; in the data active = activity change below about -30%; also: % is scaled to controls: 0 for no effect and ±100 for the full control effect
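Kinetic fluorescence of a calcium dye serves as the read-out. D1-expressing Hek293 Trex cells, induced overnight at 30 C, are exposed to compound for 180 s before an EC80 dopamine addition, then read 180 s further.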
An asterisk follows results filed as active; ? = inconclusive; . = no result given. Shown are actives, neighbours in structure and some others; about 6% of the full set was active somewhere.

SMILES	D1 agonist	D1 PAM	DRD3 agonist	D3 antag	D1 antag
COc1ccc(CN2C(=O)c3ccccc3C2(C)c2nc3ccccc3[nH]2)cc1 (stereo not drawn)	.	.	2.4	-29.4	.
O=C(C[n+]1cc(-c2ccc(Cl)c(Cl)c2)n2c1CCC2)N1c2ccccc2Sc2ccccc21	0.8	-6.8	-8.5	6.9	-38.9*
COc1ccc(NC(=O)c2cc(S(=O)(=O)NCCC3=CCCCC3)ccc2F)cc1	0.8	-2.4	2.2	.	4.7
N=C1/C(=C/c2cccn2Cc2ccc(F)cc2)C(=O)N=C2SC=CN12	-0.2	1.8	-8.4	10.5	2.5
COc1ccc(CNC(=S)N2CCN(Cc3ccccc3)CC2)cc1	3.4	1.7	-4.8	-25.0	-1.7
Cc1cc2c(cc1NS(=O)(=O)c1cccc(C#N)c1)n(C)c(=O)c(=O)n2C	2.6	-5.0	0.3	.	7.5
CCc1[nH]nc2c1C(c1ccc(Br)s1)C(C#N)=C(N)O2 (stereo not drawn)	2.9	2.9	-2.3	-55.6*	3.8
COc1ccccc1CNC(=O)CCCN1C(=O)CSc2c1c(C)nn2-c1ccccc1	0.6	-4.2	-5.9	.	13.7
N=c1c2c(n(Cc3ccc(F)cc3)c3c1CCC3)CCCC2	2.5	-8.6	-3.0	0.6	-30.4*
COc1cccc2cc(C(=O)Nc3ccc(CC(=O)O)cc3)c(=O)oc12	-0.5	-0.8	3.4	.	16.9
COCCNc1nc2c(c(=O)n(C)c(=O)n2C)n1Cc1c(F)cccc1Cl	3.7	-0.5	14.5	.	6.3
Cc1cc(N2CCN(c3ccc(F)cc3)CC2)n2nc(-c3ccc(Cl)cc3)nc2n1	2.2	1.1	3.3	.	-2.0
CCn1ccc2c(OCC(=O)Nc3ccc(C)c(Cl)c3)cccc2c1=O	1.4	1.2	2.3	.	.
COc1ccc(CC2(CO)CCN(C/C=C/c3ccccc3OC)CC2)cc1	-0.1	2.0	-26.2	-92.9*	22.2
COc1nc(Cc2ccc(Cl)cc2)nc2ccccc12	12.7	-4.5	6.4	15.2	-13.2
CCOC(=O)c1ccc(NC(=O)C2CCCN(c3ncnc4onc(C)c34)C2)cc1 (stereo not drawn)	7.3	-1.7	6.3	.	-8.6
O=C(c1ccccc1)c1nn(-c2cccc(Cl)c2)c2nc(-c3ccccc3)cc(=O)n12	0.5	0.7	-7.3	5.2	-74.0*
C/C(=N\NC(=O)c1ccc(Cn2cc(Br)cn2)o1)c1ccc(NC(=O)c2ccoc2C)cc1	1.3	-4.3	3.2	12.2	-42.8*
Cc1ccc(-c2csc(NCCn3c(-c4ccncc4)nc4ccccc43)n2)cc1	0.7	-6.2	51.4*	120.4	-16.0
O=C(CCn1cnc2onc(-c3ccc(F)cc3)c2c1=O)N1CCN(c2cccc(Cl)c2)CC1	1.5	2.6	-0.7	.	-3.3
COc1cc(Nc2ncc3c(n2)CCN(Cc2cc(Br)cs2)C3)cc(OC)c1	1.5	1.1	-3.8	.	0.7
CN(Cc1ccccc1)C(=O)CSc1nc2ccccc2c(=O)n1Cc1ccco1	3.7	-0.9	2.9	22.9	-5.5
C=CCN1C(=O)/C(=C2/Sc3ccccc3N2CC)SC1=S	4.5	-1.4	-0.9	-5.1	16.2
CN(CC1CCN(CCc2cccc(C(F)(F)F)c2)CC1)C(=O)c1ccccc1	1.9	-1.7	-27.7	?	-6.5
CN(CC(=O)NCc1ccc(F)cc1)CC(=O)Nc1ccc(Cl)c(C(F)(F)F)c1	24.1	1.5	5.1	2.7	-33.4*
SMILES	D1 agonist	D1 PAM	DRD3 agonist	D3 antag	D1 antag
COc1ccccc1/C=C/CN1CCN(c2ccccc2)CC1	2.4	-8.5	18.9	-64.0*	-53.7*
O=C(NCCc1ccc(Cl)cc1)c1ccc(CSCc2ccc(Cl)cc2)o1	21.5	-3.2	-6.4	.	-10.5
CCc1ccc(NC(=S)NCC2CCCN2CC)cc1 (stereo not drawn)	4.0	-3.6	-27.4	-74.6*	-20.2
CCOC(=O)c1c(CN2CCOCC2)oc2ccc(OC)cc12	2.4	-4.7	-2.9	0.0	-45.2*
O=C(CSc1nc2ncccc2[nH]1)Nc1c(F)cc(F)cc1Br	1.2	-0.1	-3.0	-57.8*	3.3
COc1cccc(C(=O)N(Cc2ccco2)c2ccccn2)c1	-1.6	0.4	-1.9	.	16.7
CCCCc1cc(=O)oc2cc(C)c3c(C(C)(C)C)coc3c12	2.2	0.1	-9.3	.	11.5
O=C(Cc1cccc([N+](=O)[O-])c1)Nc1cccc(C(=O)N2CCOCC2)c1	.	.	-19.2	-51.0*	.
O=C(Nc1ccc(Oc2cccnc2)cc1)C1CCN(Cc2cccc(Cl)c2)CC1	49.4*	-11.9	-6.3	-11.4	-37.0*
O=C(CCN1CCN(Cc2ccccc2)CC1)NNC(=O)Nc1cccc([N+](=O)[O-])c1	2.9	6.1	-16.5	-50.5*	18.7
Cc1c(C)c2ccc(Oc3ccc([N+](=O)[O-])cc3C(F)(F)F)c(C)c2oc1=O	2.7	-3.5	2.7	5.8	-33.3*
Cc1sc2ncn(CC(=O)N(C)c3cccc(C(F)(F)F)c3)c(=O)c2c1S(=O)(=O)N1CCN(c2ncccn2)CC1	2.6	0.1	1.1	.	1.9
O=C(NCCOc1ccc(F)cc1)C1CCC(=O)N(CCN2CCOCC2)C1 (stereo not drawn)	-0.1	-4.9	-23.9	-13.7	-53.0*
Cc1nn2c(N3CCN(c4ccccn4)CC3)cc(C(C)C)nc2c1-c1ccccc1	2.2	0.0	0.0	-55.9*	-15.0
Cc1nn(CCCC(=O)NCc2cccc(Cl)c2)c(=O)c2c1sc1ccccc12	1.5	-0.5	1.4	.	-14.9
CCCOc1ccc(/C=N/NC(=O)c2ccc3c(c2)OCO3)c(OCCC)c1	4.9	.	0.0	2.9	-41.5*
COc1ccc(C(=O)Nc2ccc(NC(=O)c3cccs3)cn2)cc1	17.2	-8.2	-3.2	-17.8	-34.8*
COc1ccc(C2C(C#N)=C(N)Oc3cc(C)n(Cc4ccncc4)c(=O)c32)cc1 (stereo not drawn)	0.5	-1.8	6.0	-5.2	-34.6*
Cc1ccc(S(=O)(=O)c2nc(-c3cccs3)oc2SCC(=O)Nc2cc(C)cc(C)c2)cc1	10.7	1.0	-6.9	.	-4.9
CSc1ccc(CCNC(=O)c2ccc(-n3c(C)cc4c3CCCC4)cc2)cc1	13.1	-2.9	-7.1	.	0.3
CC1CCN(CCCOc2ccc(Br)cc2Cl)CC1	51.6*	-5.0	-14.7	-62.1*	-67.9*
Cc1ccc(C(=O)N/N=C\c2cc3c(cc2Br)OCO3)s1	1.9	-4.0	-34.8	-65.5*	-2.1
CCc1ccc(-n2c(=O)c3sc4ccccc4c3n(CC(=O)N3CCCC3)c2=O)cc1	0.2	3.7	10.7	.	5.8
CCC(C)(C)NC(=O)C(c1ccc(OC)cc1)N(Cc1cccs1)C(=O)CCC(=O)Nc1cc(C)on1 (stereo not drawn)	0.2	-9.2	-4.3	-15.8	-35.5*
COc1ccc(C(NC(=O)CN2C(=O)NC3(CCc4ccccc43)C2=O)c2ccc(OC)cc2)cc1 (stereo not drawn)	2.1	-6.8	-7.1	-2.7	-7.4
COc1cc(C(C)=O)ccc1OCC(O)CN1CCN(c2ccccc2)CC1 (stereo not drawn)	0.8	-5.3	24.2	?	5.0
Cc1ccc(-c2cc(NC(=O)C(C)Oc3ccc(C)c(C)c3)on2)cc1 (stereo not drawn)	11.3	5.1	-15.4	.	13.3
